Laboratory results from PubChem BioAssay.

test: optical density change of DRC41 E. coli – strain DRC41, OD650, 24 h, E. coli filamentation project, primary screen (AID 1093);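 note: MC1000 strain lacking acrAB efflux and sulA so SOS filamentation is blocked; test concentration not given here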; settings: E. coli DRC41 growth, higher = more signal, called active from +8 up or from −8 down

z-score, inactive:
CC(C)=NO[C@H](C)c1cn([C@H](CO)Cc2ccccc2)nn1 0.208
CCOC(=O)[C@H](CC(C)C)NC(=O)CCC1CC(OC(=O)NCc2cccc3ccccc23)CC2(CCCC(COC(=O)NCCOc3ccccc3)O2)O1 (stereo not given in full) 0.0653
O=C1C[C@@H](O)[C@@H](O)[C@@H]2[C@@H]3C(=O)N(C[C@@H]4CCCO4)C(=O)[C@@H]3CC[C@@H]12 0.48
CCOC(=O)[C@H](CC(C)C)NC(=O)CCC1CC(OC(=O)NCc2cccc3ccccc23)CC2(CCCC(COC(=O)NCCc3ccc(Cl)cc3)O2)O1 (stereo not given in full) -0.0339
CO[C@H]1COC(=O)CC=C[C@@H](C)[C@H](NS(=O)(=O)c2ccc(C)cc2)COC(=O)CCC[C@@H]1C -0.0537
CO[C@H]1COC(=O)[C@H](C)NC(=O)CC=C[C@@H](C)[C@H](OC)COC(=O)[C@@H](OCc2ccccc2)C=C[C@@H]1C 0.786
CCCNC(=O)OC[C@H]1O[C@H](CCON=C(C)CCN2CCCc3nc(C)c(C)cc32)C=C[C@@H]1Oc1ccc(OC)cc1 1.05
C#CCCCON=C1C[C@@H](O)[C@@H](O)[C@@H]2[C@@H]3C(=O)N(CC)C(=O)[C@@H]3CC[C@@H]12 0.439
COC(=O)[C@H](C)NC(=O)CCC1CC(OC(=O)NCc2ccc3c(c2)OCO3)CC2(CCCC(COC(=O)NCC3CCCCC3)O2)O1 (stereo not given in full) -0.0678
CO[C@H]1COC(=O)CC=C[C@@H](C)[C@H](OC)COC(=O)[C@@H]2CCCN2C(=O)CC=C[C@@H]1C 0.619
